Experiment [1] is described as follows: qHTS assay to identify small molecule antagonists of the thyroid receptor (TR) signaling pathway - cell viability counter screen (AID 743064). Note: nearly all actives have a fitted effect of over 50% in size. In outline:
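Rat GH3 pituitary tumor cells stably expressing two TR response elements driving luciferase were plated, rested 4 h, then dosed with library compounds and T3 (1 nM final). After 23.5 h at 37 °C, CellTiter-Fluor was added for 30 min and fluorescence recorded.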
(In qHTS, concentration-response curves come from the screen itself.)

Experiment [2] is described as follows: qHTS assay to identify small molecule antagonists of the thyroid receptor (TR) signaling pathway (AID 743065). Note: series mostly up to about 70 µM; nearly all actives have a fitted effect of over 55% in size. In outline: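 GH3.TRE-Luc rat pituitary cells (two TREs driving luciferase) were dosed with compound, then stimulated with 1 nM T3 (final) for 23.5 h at 37 C. ONE-Glo luminescence was the read-out, with CellTiter-Fluor fluorescence as the cytotoxicity counter-screen.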

Experiment [3] deals with thyroid hormone receptor (rat, GH3 cells). Description: qHTS assay to identify small molecule agonists of the thyroid receptor (TR) signaling pathway (AID 743066; calls by dose curve).
Experiment [4] addresses Estrogen receptor (Homo sapiens) (UniProt P03372). Description: qHTS assay to identify small molecule antagonists of the estrogen receptor alpha (ER-alpha) signaling pathway (AID 743069; active = well fitted curve in the direction sought with a large enough effect in the signal ratio in the repeat runs, not every such curve was filed as active; the % refers to the signal ratio). A digest of the protocol: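 In this cell-based reporter format, GripTite HEK293 cells harbouring ER-alpha-UAS-bla were grown overnight with 2% charcoal-stripped FBS, dosed with DMSO-dissolved compounds, then challenged with 17beta-estradiol. After 18 hr at 37C, beta-lactamase activity was detected by FRET fluorescence.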

Experiment [5] is described as follows: qHTS assay to identify small molecule antagonists of the estrogen receptor alpha (ER-alpha) signaling pathway - cell viability counter screen (AID 743074; calls by dose curve; note: nearly all actives have a fitted effect of over 45% in size).
Experiment [6] has as its target Estrogen receptor (Homo sapiens) (UniProt P03372). In words: qHTS assay to identify small molecule agonists of the estrogen receptor alpha (ER-alpha) signaling pathway (AID 743075; calls by dose curve).
Experiment [7] has the same target. Description: qHTS assay to identify small molecule agonists of the estrogen receptor alpha (ER-alpha) signaling pathway using the BG1 cell line (AID 743079). Note: nearly all actives have a fitted effect of over 20% in size. Note: potency is the fitted concentration of half-maximal effect.
A short description of experiment [8]: qHTS assay to identify small molecule antagonists of the estrogen receptor alpha (ER-alpha) signaling pathway using the BG1 cell line (AID 743080; calls by dose curve;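 note: BG1 cells stimulated with 17beta-estradiol alongside compound; series mostly up to about 70 µM; nearly all actives have a fitted effect of over 25% in size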). A digest of the protocol: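 Luciferase inhibition measured with ONE-Glo after 30 min at RT in BG1Luc4E2 cells given test compounds and 17beta-estradiol for 21.5 h at 37 C; CellTiter-Fluor viability read in the same wells beforehand.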

A short description of experiment [9]: qHTS assay to identify small molecule antagonists of the estrogen receptor alpha (ER-alpha) signaling pathway using the BG1 cell line - cell viability counter screen (AID 743081).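 Note: compound given together with 17beta-estradiol as the ER stimulus; series mostly up to about 70 µM; nearly all actives have a fitted effect of over 45% in size.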
The next experiment concerns the target Aromatase (Homo sapiens) (UniProt P11511). Description: qHTS assay to identify aromatase inhibitors (AID 743083). Note: series mostly up to about 70 µM; nearly all actives have a fitted effect of over 55% in size.
A short description of experiment [10]: qHTS assay to identify aromatase inhibitors - cell viability counter screen (AID 743084).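 Note: cells stimulated with testosterone during compound exposure; nearly all actives have a fitted effect of over 55% in size.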
The target in experiment [11] is Aryl hydrocarbon receptor (Homo sapiens) (UniProt P35869). In words: qHTS assay to identify small molecule that activate the aryl hydrocarbon receptor (AhR) signaling pathway (AID 743085).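 Note: HG2L7.5c1 human HepG2 liver cells with stably integrated DRE-driven firefly reporter; series mostly up to about 70 µM; nearly all actives have a fitted effect of over 15% in size.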 A digest of the protocol: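 Compounds were tested in HepG2 hepatocellular carcinoma cells harbouring a stably integrated luciferase gene under control of 20 DREs. Increased reporter signal after 24 h treatment at 37C was taken as AhR activation.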

The nature of experiment [12]: qHTS assay to identify small molecule that activate the aryl hydrocarbon receptor (AhR) signaling pathway - cell viability counter screen (AID 743086).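 Note: HepG2 liver cells carrying the AhR DRE luciferase reporter; series mostly up to about 70 µM; nearly all actives have a fitted effect of over 45% in size.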 A digest of the protocol:
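HepG2-AhR-luc (HG2L7.5c1) cells, 4000/well, treated 24 h at 37 C with compound; viability measured as CellTiter-Fluor fluorescence after 30 min in the same wells as the luciferase read.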

For experiment [13], the target named is Peroxisome proliferator-activated receptor gamma (Homo sapiens) (UniProt P37231). Description: qHTS assay to identify small molecule agonists of the peroxisome proliferator-activated receptor gamma (PPARg) signaling pathway (AID 743094; active = well fitted activation curve with a large enough effect in the signal ratio in the repeat runs, not every such curve was filed as active; the % refers to the signal ratio). In outline: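 Fluorescence-based beta-lactamase readout in HEK293H PPARg UAS-bla cells after 17 h compound exposure (37C) and 1 h B/G FRET substrate incubation at room temperature.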

Experiment [14] shares this target. In words: qHTS assay to identify small molecule antagonists of the peroxisome proliferator-activated receptor gamma (PPARg) signaling pathway (AID 743191; calls by dose curve; note: series mostly up to about 63 µM; nearly all actives have a fitted effect of over 30% in size). A digest of the protocol:
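GeneBLAzer PPARg UAS-bla HEK293H cells, 5 h post-plating, exposed to compounds 17 h at 37C. LiveBLAzer B/G FRET substrate added for 1 h at room temperature; beta-lactamase reporter read by fluorescence intensity.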

A short description of experiment [15]: qHTS assay to identify small molecule antagonists of the peroxisome proliferator-activated receptor gamma (PPARg) signaling pathway - cell viability counter screen (AID 743194). Note: nearly all actives have a fitted effect of over 55% in size. In outline:
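Cytotoxicity counter screen in PPARg-bla HEK293H cells, same wells as reporter assay. Compounds plus 50 nM rosiglitazone (final) for 17 h at 37 C, then viability read by CellTiter-Glo luminescence.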

Experiment [16] is described as follows: qHTS assay for small molecule agonists of the antioxidant response element (ARE) signaling pathway - cell viability counter screen (AID 743203; calls by dose curve; note: nearly all actives have a fitted effect of over 55% in size). In outline:
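Parallel cytotoxicity read-out for the ARE-bla screen: HepG2 reporter cells, 16 hrs with compounds, then CellTiter-Glo luminescence.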

Experiment [17] is described as follows: qHTS assay for small molecule activators of the heat shock response signaling pathway - cell viability counter screen (AID 743209). Note: nearly all actives have a fitted effect of over 50% in size. In outline:
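To flag cytotoxic compounds, HSE-bla HeLa cells plated at 1500 cells/well were dosed for 5 h at 37 C, followed by the reporter FRET read and then CellTiter-Glo, with luminescence recorded 30 min after reagent addition.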

A short description of experiment [18]: qHTS assay for small molecule activators of the heat shock response signaling pathway (AID 743210; active = well fitted activation curve with a large enough effect in the signal ratio in the repeat runs, with a control signal flat, not every such curve was filed as active; the % refers to the signal ratio;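 note: HeLa cells with beta-lactamase reporter driven by heat shock elements; series mostly up to about 63 µM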). A digest of the protocol:
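Following overnight attachment, HSE-bla HeLa cells received test compounds for 5 h at 37 C; beta-lactamase activity was then detected via FRET substrate fluorescence.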

Experiment [19] is described as follows: qHTS assay for small molecule agonists of the antioxidant response element (ARE) signaling pathway (AID 743202; active = well fitted activation curve with a large enough effect in the signal ratio in the repeat runs, not every such curve was filed as active; the % refers to the signal ratio). In outline:
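HepG2 ARE-bla cells; 16 h treatment at 37 C; FRET-based beta-lactamase fluorescence read after 2 h substrate incubation at room temperature.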

“And” between values parts separate entries of the source, which are not always exact repeats. Equal values may be shown once. Inconclusive results are not listed. The source holds several records for some structures; these can differ, active in one and inactive in another. The source made the active and inactive calls. Unless noted, calls come from the whole dose curve; as a rule, active = well fitted curve in the direction sought with a large enough effect in the repeat runs; inconclusive = weak or mixed curves; inactive = no such curve, though single readings can be large; an effect the other way counts as inactive or inconclusive.

Sequence of Peroxisome proliferator-activated receptor gamma (Homo sapiens) (P37231 whole entry, looked up): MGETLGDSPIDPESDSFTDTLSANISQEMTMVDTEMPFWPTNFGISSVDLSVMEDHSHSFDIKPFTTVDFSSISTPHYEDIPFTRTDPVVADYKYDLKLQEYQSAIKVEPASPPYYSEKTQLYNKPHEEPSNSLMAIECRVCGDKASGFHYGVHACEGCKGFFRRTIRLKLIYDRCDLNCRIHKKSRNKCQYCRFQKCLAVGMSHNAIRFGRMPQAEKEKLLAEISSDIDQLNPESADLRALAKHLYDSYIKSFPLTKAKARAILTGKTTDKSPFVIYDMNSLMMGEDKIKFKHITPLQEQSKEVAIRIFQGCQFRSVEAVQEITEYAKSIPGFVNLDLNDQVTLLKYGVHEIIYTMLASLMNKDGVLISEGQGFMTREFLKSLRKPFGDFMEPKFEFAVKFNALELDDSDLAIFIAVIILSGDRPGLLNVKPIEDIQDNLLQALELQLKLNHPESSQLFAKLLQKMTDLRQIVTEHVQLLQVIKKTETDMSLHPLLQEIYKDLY
Sequence of Aromatase (Homo sapiens) (P11511 whole entry, looked up): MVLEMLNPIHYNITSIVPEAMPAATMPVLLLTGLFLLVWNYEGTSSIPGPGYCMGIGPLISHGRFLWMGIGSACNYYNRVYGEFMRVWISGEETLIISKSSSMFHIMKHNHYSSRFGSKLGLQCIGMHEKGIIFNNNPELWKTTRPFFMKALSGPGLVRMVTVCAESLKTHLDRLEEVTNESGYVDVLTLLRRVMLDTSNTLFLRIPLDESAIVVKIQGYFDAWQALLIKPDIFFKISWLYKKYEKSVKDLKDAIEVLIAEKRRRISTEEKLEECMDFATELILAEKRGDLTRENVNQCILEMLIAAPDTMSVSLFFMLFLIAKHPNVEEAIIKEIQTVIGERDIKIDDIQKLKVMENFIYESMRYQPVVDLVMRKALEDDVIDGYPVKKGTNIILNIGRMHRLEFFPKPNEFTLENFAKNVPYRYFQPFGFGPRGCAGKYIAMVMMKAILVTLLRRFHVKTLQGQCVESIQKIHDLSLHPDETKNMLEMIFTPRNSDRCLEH
Sequence of Estrogen receptor (Homo sapiens) (P03372 whole entry, looked up): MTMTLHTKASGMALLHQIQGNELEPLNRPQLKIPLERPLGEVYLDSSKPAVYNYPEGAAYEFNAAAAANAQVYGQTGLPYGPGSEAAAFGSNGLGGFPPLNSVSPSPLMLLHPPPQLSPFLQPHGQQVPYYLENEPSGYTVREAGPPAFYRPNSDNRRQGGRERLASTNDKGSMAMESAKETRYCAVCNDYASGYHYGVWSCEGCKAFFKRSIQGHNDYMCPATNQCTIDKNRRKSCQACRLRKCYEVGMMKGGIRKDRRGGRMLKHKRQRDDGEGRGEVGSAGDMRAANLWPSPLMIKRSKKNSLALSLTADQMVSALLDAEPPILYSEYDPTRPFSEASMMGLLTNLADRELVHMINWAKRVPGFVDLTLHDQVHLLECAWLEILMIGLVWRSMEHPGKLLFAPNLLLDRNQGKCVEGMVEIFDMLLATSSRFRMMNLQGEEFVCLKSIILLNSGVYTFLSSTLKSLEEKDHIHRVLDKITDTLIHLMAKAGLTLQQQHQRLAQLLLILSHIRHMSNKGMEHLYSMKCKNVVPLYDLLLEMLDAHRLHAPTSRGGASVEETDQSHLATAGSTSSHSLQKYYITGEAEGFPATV
Sequence of Aryl hydrocarbon receptor (Homo sapiens) (P35869 whole entry, looked up): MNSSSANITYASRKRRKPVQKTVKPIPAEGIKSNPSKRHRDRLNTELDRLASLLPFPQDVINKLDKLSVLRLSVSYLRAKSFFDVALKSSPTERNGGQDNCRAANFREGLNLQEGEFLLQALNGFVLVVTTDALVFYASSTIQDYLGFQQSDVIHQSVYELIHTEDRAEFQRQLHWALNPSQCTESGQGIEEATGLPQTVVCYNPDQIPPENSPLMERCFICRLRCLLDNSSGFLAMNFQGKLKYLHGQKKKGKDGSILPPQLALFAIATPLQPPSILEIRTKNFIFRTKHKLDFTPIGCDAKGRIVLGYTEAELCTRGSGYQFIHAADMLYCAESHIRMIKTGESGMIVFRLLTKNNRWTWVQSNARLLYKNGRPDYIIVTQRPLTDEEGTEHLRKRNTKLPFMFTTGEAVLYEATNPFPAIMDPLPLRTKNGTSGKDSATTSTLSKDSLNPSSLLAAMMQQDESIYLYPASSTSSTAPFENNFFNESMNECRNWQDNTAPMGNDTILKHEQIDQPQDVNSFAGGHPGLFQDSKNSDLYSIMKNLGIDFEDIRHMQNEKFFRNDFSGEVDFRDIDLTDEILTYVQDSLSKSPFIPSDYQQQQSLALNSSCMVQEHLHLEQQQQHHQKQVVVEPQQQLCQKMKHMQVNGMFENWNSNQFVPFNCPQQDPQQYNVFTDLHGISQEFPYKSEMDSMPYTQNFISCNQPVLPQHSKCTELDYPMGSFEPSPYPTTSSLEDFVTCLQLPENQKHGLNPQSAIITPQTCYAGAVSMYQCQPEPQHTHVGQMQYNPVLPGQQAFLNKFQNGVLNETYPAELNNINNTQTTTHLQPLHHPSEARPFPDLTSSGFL

With `CC(C)(C)c1cc(Cc2cc(C(C)(C)C)c(O)c(C(C)(C)C)c2)cc(C(C)(C)C)c1O`, the Potency result in experiment [1], in experiment [2], in experiment [4], in [6], in experiment [7] and in experiment [9] was “inactive” throughout. Further, the Potency entry (with Aromatase (Homo sapiens); in [10]; in experiment [11]; in experiment [12]; in experiment [16]) was “inactive” throughout. In addition, the result in experiment [3], in experiment [5], in experiment [8], in [13], in experiment [14] and in [15] was inactive. Further, the result in experiment [17] and in [18] was inactive.

Take `CNC(=S)N(C)C`: the Potency entry in experiment [1], in experiment [2], in experiment [4], in [6], in experiment [7] and in [9] was “inactive” in each case. For the same compound, the Potency entry (in the experiment with Aromatase (Homo sapiens); in experiment [10]; in [11]; in experiment [12]; in [19]; in experiment [16]) was “inactive” each time. In addition, the compound was classed as inactive in experiment [3], in [5], in experiment [8], in [13], in experiment [14] and in [15]. Further, the call in [17] and in experiment [18] was inactive.

For `CC(=O)OCCOC(C)=O`, the Potency entry in experiment [1], in experiment [2], in experiment [4], in experiment [6], in experiment [7] and in experiment [9] was “inactive” throughout. Moreover, the Potency result (with Aromatase (Homo sapiens); in experiment [10]; in [11]; in experiment [12]; in [19]; in experiment [16]) was “inactive” throughout. The outcome in [3], in experiment [5], in experiment [8], in experiment [13], in [14] and in [15] was inactive. Also, the result in experiment [17] and in experiment [18] was inactive.

As for `CC(=O)CCC=C(C)C`, the Potency result in experiment [1], in experiment [2], in experiment [4], in experiment [6], in [7] and in [9] was “inactive” each time. The Potency result (in the experiment with Aromatase (Homo sapiens); in experiment [10]; in [11]; in [12]; in experiment [16]) was “inactive” in each case. Further, the compound was classed as inactive in experiment [3], in experiment [5], in experiment [8], in experiment [13], in [14] and in experiment [15]. In addition, the compound was classed as inactive in [17] and in experiment [18].

In the case of `CCNC(=S)NCC`, the Potency result (in [1]; in experiment [2]; in experiment [4]; in experiment [6]; in experiment [9]; with Aromatase (Homo sapiens)) was “inactive” throughout. The Potency entry in experiment [10], in experiment [11], in experiment [12], in [19] and in experiment [16] was “inactive” each time. Further, the call in experiment [3], in [5], in experiment [8], in experiment [13], in [14] and in experiment [15] was inactive. The compound was called inactive in experiment [17] and in experiment [18]. Also, the Potency result in [7] was “inactive and 54.5 µM (active)”.

`O=c1[nH]cnc2[nH]ncc12`: the Potency entry in experiment [1], in experiment [2], in [4], in experiment [6], in experiment [7] and in experiment [9] was “inactive” throughout. In addition, the Potency result (in the experiment with Aromatase (Homo sapiens); in [10]; in [11]; in experiment [12]; in experiment [19]; in experiment [16]) was “inactive” in each case. The result in [3], in [5], in [8], in experiment [13], in experiment [14] and in experiment [15] was inactive. In addition, the call in experiment [17] and in experiment [18] was inactive.

With `CC(C)OC(=O)COc1ccc(Cl)cc1Cl`, the Potency result in experiment [1], in experiment [2], in experiment [4], in [6], in [7] and in experiment [9] was “inactive” each time. For the same compound, the Potency entry (with Aromatase (Homo sapiens); in experiment [10]; in experiment [11]; in [12]; in experiment [16]) was “inactive” in each case. For the same compound, the result in [3], in experiment [5], in experiment [8], in experiment [13], in experiment [14] and in experiment [17] was inactive. Also, the result in experiment [18] was inactive.

The record behind these values is PubChem BioAssay (Tox21).
